The text below walks through data of PubChem BioAssay (NCATS).

The nature of test [1]: Primary qHTS for inhibitors of nuclear receptor binding SET domain protein 2 (NSD2) in an isogenic RCH-ACV NSD2 p.E1099K mutant (9B) (AID 1645876).
Test [2] can be described thus: Primary qHTS for inhibitors of nuclear receptor binding SET domain protein 2 (NSD2) in an RCH-ACV wild type WT cells (2C) (AID 1645877).

Inconclusive results are not listed. A number with no mark means an inactive call. Active and inactive are the calls of the source. Calls come from the whole dose curve; as a rule, active = well fitted curve in the direction sought with a large enough effect; inconclusive = small, poorly fitted or top-dose-only effect, or another doubt; inactive = no such curve, though single readings can be large; an effect the other way counts as inactive or inconclusive.
% is set by controls: 0 for no effect and ±100 for the full control effect.
Note: nearly all actives have a fitted effect of over 70% in size.

On to `COC(=O)Cc1cc2c(c([N+](=O)[O-])c1)N(C(=O)CC[C@H](N)C(=O)O)CC2`, for which the Potency entry in test [1] and in test [2] was “inactive” each time.
On to `CCCC(=O)O[C@@H]1[C@@H]2[C@@H](OC(C)=O)[C@]3(C)C(=O)[C@H]4[C@@H](OC(C)=O)C(C)(C)C[C@H]4[C@]3(C)C(=O)[C@@]2(OC(C)=O)C[C@@H]1C`, for which the Potency result in test [1] and in test [2] was “inactive” each time.
With `C[C@]12C=C[C@@]3(CCC4[C@](C)(CO)CCC[C@@]4(C)C3CC1)C2` (stereo partly specified), the Potency result in test [1] and in test [2] was “inactive” throughout.
Consider `CC(C)(C)c1ccc(S(=O)(=O)Nc2ccc(Cl)cc2C(=O)c2cc[n+]([O-])cc2)cc1`, for which the Potency entry in test [1] and in test [2] was “inactive” each time.
Regarding `C[C@@H]1O[C@@H](O[C@@H]2[C@@H](O)[C@@H](O[C@]3(CO)O[C@H](CO)[C@@H](O)[C@@H]3OC(=O)/C=C/c3ccc(O)cc3)O[C@H](CO)[C@H]2OC(=O)/C=C/c2ccc(O)cc2)[C@H](O)[C@H](O)[C@H]1O[C@@H]1O[C@@H](C)[C@H](O[C@@H]2OC[C@](O)(CO)[C@H]2O)[C@@H](O)[C@H]1O`, the outcome in test [1] was “inactive [at 9.23 µM]”. For the same compound, the activity change, negative = cell killing in test [2] was 1.71% [at 9.23 µM].
In the case of `O=C1NC(Cc2ccccc2)C(=O)N2CCCC12` (stereo unspecified), the Potency result in test [1] and in test [2] was “inactive” each time.
In the case of `C=CC(C)(C)c1[nH]c2cc3c(cc2c1CC1NC(=O)C2CCCN2C1=O)C=CC(C)(C)O3` (stereo unspecified), the Potency result in test [1] and in test [2] was “inactive” in each case.
Turning to `CC(C)=CC/C=C(\C)[C@H]1CC[C@]2(C)[C@@H]1[C@H](O)C[C@@H]1[C@@]3(C)CC[C@H](O)C(C)(C)[C@@H]3[C@@H](O[C@@H]3O[C@H](CO)[C@@H](O)[C@H](O)[C@H]3O)C[C@]12C`, the Potency entry in test [1] and in test [2] was “inactive” throughout.
